Pf growth 48h: inhibits P. falciparum growth in the first generation, 48 h; P. falciparum luciferase growth in erythrocytes, 48 h; Potency, µM (doses to about 28.7 µM), inactives show at the highest dose activity change, negative = inhibition, actives largely listed as inhibitors; actives 5.9% (n = 310,000); note: potency is the fitted concentration of half-maximal effect; % is set by controls: 0 for no effect and ±100 for the full control effect
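Here the parasites carry a stable luciferase gene and grow inside erythrocytes in Albumax-based RPMI medium with compound for one erythrocytic cycle. Activity is scored as loss of luminescent signal.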
SARS PLP yeast: SARS-CoV PLP inhibition in yeast. S. cerevisiae expressing SARS-CoV PLpro, growth rescue. Potency, µM (titrated, usually from 32.9 µM), without a hit: at the top dose activity, positive = growth rescue, usual class: activators. actives 0.19% (n = 330,000). AID 485353; calls by dose curve; note: potency is the fitted concentration of half-maximal effect; 0% is about no effect; nearly all actives have a fitted effect of over 55% in size
Shiga inhibitor: Shiga toxin inhibition. AID 2315. inhibition, % at 38.7 µM. Vero cells, Shiga toxin protein synthesis inhibition reporter. actives 9.2% (n = 290,000); in the data active = inhibition mostly above about 28%, no sharp cut-off; inactive = mostly below about 43%; note: 0% is about no effect
CHX counter: affects cycloheximide protein synthesis inhibition readout, counter-screen; cell reporter, cycloheximide protein synthesis inhibition counterscreen; max response, %; actives 12% (n = 300,000); AID 2314; in the data active = max response mostly above about 13%, no sharp cut-off; inactive = mostly below about 14%; note: read at 38.3 µM for the half of the compounds with a filed dose; 0% is about no effect
Pf growth 96h: inhibits malaria parasite growth, 96 h; P. falciparum luciferase reporter growth, 96 h; Potency, µM (highest dose often 28.7 µM), for the others: top-dose activity change, negative = inhibition, usual class: inhibitors; actives 6.9% (n = 320,000); note: potency is the fitted concentration of half-maximal effect; % is set by controls: 0 for no effect and ±100 for the full control effect
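Compounds incubated with erythrocytes infected by luciferase-expressing P. falciparum (2% hematocrit, 0.05% parasitemia final) for 96 hours, 37 C in 5% CO2. Growth inhibition scored as decreased luciferase luminescence.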
AMA1 RON2 block: inhibitors of Plasmodium falciparum AMA1-RON2 interaction; actives 0.2% (n = 360,000); Potency, µM (titrated, usually from 58.2 µM), inactives show top-dose activity change, negative = inhibition, usual class: inhibitors; AID 720542; AlphaScreen AMA1-biotinylated RON2 peptide binding;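 note: potency is the fitted concentration of half-maximal effect; 0% = vehicle wells and -100% = peptide control; nearly all actives have a fitted effect of over 45% in size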
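AMA1 (3D7) with his tag at 25 nM final met compounds first, then biotinylated RON2 peptide at 25 nM; detection used donor plus acceptor beads, 10 µg/mL apiece, read by AlphaScreen after 30 min at room temperature.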
Numbers without * were called inactive; i = inactive; ? = inconclusive; . = no result shown; [ ] = another dose, or the depositor's remark. The list is not random: actives were taken first. Their share in the collection is about 19%. Unless noted, calls come from the whole dose curve; as a rule, active = well fitted curve in the direction sought with a large enough effect; inconclusive = small, poorly fitted or top-dose-only effect, or another doubt; inactive = no such curve, though single readings can be large; an effect the other way counts as inactive or inconclusive.

SMILES	Pf growth 48h	SARS PLP yeast	Shiga inhibitor	CHX counter	Pf growth 96h	AMA1 RON2 block
Cc1ccc(S(=O)(=O)N/N=C/c2ccc(OS(=O)(=O)c3ccc(C)c([N+](=O)[O-])c3)cc2)cc1	13.6%	2.4%	-19.6	-3.6	8.3%	9.4%
Cc1cc(C(=O)CSc2ncccn2)c(C)n1Cc1ccco1	343.4%	-1.6%	78.5*	45.6*	34.4%	-0.6%
COc1cccc(-c2cnc3c(NC(C)=O)cc(-c4ccsc4)cn23)c1	.	.	.	.	.	-7.7%
CCN(CC)CC(=O)Nc1ccc(C)cc1Br	10.9%	8.7%	40.3*	26.7*	.	-1.8%
CCOC(=O)c1c(-c2ccccc2)oc2ccc(O)c(CN(C)C)c12	.	-5.6%	-6.8	-3.2	?	3.8%
Nc1ccc(Cc2nc3c(ccc4ccccc43)[nH]2)cc1	66.5%	-5.5%	97.0*	45.8*	105.0%	-3.6%
O=C(CC1C(=O)N(c2ccc(Cl)cc2)C(=S)N1CCc1ccncc1)Nc1ccc(F)cc1 (stereo not drawn)	?	-7.3%	-24.2	-4.5	?	-0.5%
CCOCC(=O)Nc1cc(Cl)c(OC)cc1OC	11.8%	-2.9%	-2.5	0.2	46.2%	.
Cc1nn(C(=O)c2nn(C)cc2[N+](=O)[O-])c(C)c1Br	20.9%	-1.2%	2.2	-4.6	-3.1%	12.8%
COC(=O)c1ccc(COc2ccccc2/C=C/C(=O)c2ccc(OCC(=O)O)cc2)cc1	?	11.2%	46.7	0.8	1.47µM*	-5.6%
O=C(NNC(=S)Nc1ccccc1)NNC(=S)Nc1ccccc1	17.7%	-0.5%	5.0	-2.5	23.2%	51.6%
CCCCCCCC/C=C\CCCCCCCC(=O)NCc1ccc(O)c(OC)c1	?	.	.	.	16.9µM*	.
O=C(CSc1nnc(-c2ccncc2)o1)c1cccc([N+](=O)[O-])c1	4.5%	-0.2%	-7.4	-2.8	47.2%	6.8%
O=C1CCCc2nc(N3CCN(c4ccccc4)CC3)ncc21	29.0%	0.8%	19.5	0.4	-10.6%	-5.1%
Oc1ccccc1/C=N/NC1=NCCCCC1	64.6%	-3.4%	94.8*	33.7*	26.5%	63.0%
O=[N+]([O-])c1cc(-c2ccccc2)cc([N+](=O)[O-])c1O	.	.	.	.	.	-6.5%
CCOC(=O)c1c(NC(=O)c2cccs2)sc(CC)c1-c1cccs1	.	4.1%	-13.0	3.0	10.4µM*	73.0%
CNC(=S)N/N=C/c1cn(CCOc2cccc(OC)c2)c2ccccc12	?	-3.9%	103.2*	9.8	?	28.7%
CSc1nc(NS(=O)(=O)c2ccc(F)cc2F)nn1C	9.7%	2.4%	-2.0	-2.9	11.8%	-0.3%
CC(C)S(=O)(=O)c1csc(C(=O)NNC(=O)Nc2ccccc2)c1Cl	31.6%	3.9%	7.5	-2.7	-6.4%	56.1%
CCC/C=N/NC(=O)c1cc(-c2ccccc2)nc2ccccc12	7.6%	18.6%	-12.0	-6.0	?	0.6%
Oc1cc(O)cc(/C=C/c2ccc(O)c(O)c2)c1	-2.6%	.	-5.9	-6.8	1.3%	7.08µM*
Cc1cccc(Cc2nnc(CCC(=O)N(C)Cc3ccncc3C)o2)c1	8.5%	0.5%	38.9	7.8	11.4%	3.2%
CCN(CCCNC(=O)C1CCN(C(=O)c2cc3sccc3n2C)CC1)Cc1ccccc1	?	2.8%	-5.1	-5.8	?	15.9%
O=C(O)c1ccccc1N/C=C\[N+](=O)[O-]	8.6%	-2.3%	29.2	-5.1	?	16.7%
SMILES	Pf growth 48h	SARS PLP yeast	Shiga inhibitor	CHX counter	Pf growth 96h	AMA1 RON2 block
CCCOC(=O)c1ccc(NC(=O)C2C3C=CC(O3)C2C(=O)O)cc1 (stereo not drawn)	53.8%	-16.2%	50.3	31.9*	-0.5%	1.4%
Nc1ccccc1C(=O)OCC(=O)c1ccc2c(c1)OCCO2	167.7%	5.1%	73.8*	31.1*	177.3%	8.3%
O=C(Nc1c(F)cc(F)cc1Br)c1cc(-c2ccco2)on1	38.1%	0.4%	-5.7	11.7	10.4%	4.1%
Cc1cc(C(=O)OCC(=O)c2ccc(Br)s2)no1	2.4%	-7.0%	-3.0	2.1	?	-13.0%
CC(=O)c1ccc(NC(=O)c2cccc(S(=O)(=O)N3CCN(C)CC3)c2)cc1	?	4.4%	104.1*	40.7*	?	-4.8%
CC(C)(C)NC(=O)C12CCC(C)(c3nc4ccccc4nc31)C2(C)C (stereo not drawn)	.	-8.4%	6.7	-3.3	?	2.4%
O=C(CCN1CCN(Cc2ccccc2)CC1)NNC(=O)Nc1cccc([N+](=O)[O-])c1	9.8%	2.4%	-15.6	9.6	13.1µM*	35.8%
O=C(CN1C(=O)NC2(CCCC2)C1=O)N1CCN(S(=O)(=O)c2cccc(C(F)(F)F)c2)CC1	-17.4%	10.4%	.	.	-18.8%	-7.1%
Cc1cccc(N=Nc2cn[nH]c2-c2ccco2)c1	i	-1.7%	99.7*	53.8*	217.9%	3.2%
COc1ccccc1C(=O)N/N=C(\C)c1ccc(NC(=O)Cc2ccccc2)cc1	?	-8.7%	16.7	2.0	35.6%	-10.2%
CCCS(=O)(=O)NC(=O)C1(C)CCCN(C(=O)c2ccc(C#N)cc2)C1 (stereo not drawn)	.	.	.	.	.	0.4%
CCOC(=O)c1c(-c2ccccc2)oc2ccc(O)c(CN3CCCC3)c12	1.85µM*	4.3%	-19.5	0.9	1.04µM*	13.5%
Cc1ccc(NC(=S)NNC(=O)c2nn(C)c(C)c2Cl)cc1	181.0%	-6.9%	93.4*	36.2*	167.0%	51.2%
CCCc1c(C(=O)N/N=C/c2sccc2C)nnn1-c1nonc1N	41.0%	-0.7%	-8.8	7.6	7.7%	18.7%
CC(NS(=O)(=O)c1ccc(Br)s1)c1ccccc1 (stereo not drawn)	12.7%	-0.8%	-4.5	1.3	1.7%	11.6%
Cc1cc2c(cc1C)-c1nnnn1C(C)(C)C2	48.7%	-8.6%	59.0*	16.7	-9.4%	6.2%
CC(C)C(=O)N1N=C2CCCCC2C1(O)C(F)(F)F (stereo not drawn)	64.4%	1.9%	1.4	-1.2	107.1%	7.3%
O=C(CSc1nc2ccccc2s1)Nc1cc(S(=O)(=O)N2CCOCC2)ccc1O	15.6%	12.6µM*	17.3	19.7*	?	-14.9%
CN(C)S(=O)(=O)c1cccc(NC(=O)/C=C/c2ccc(S(=O)(=O)N3CCOCC3)cc2)c1	8.28µM*	2.1%	.	.	?	5.4%
CCc1ccc(N=C2N=C(N)c3ccccc32)cc1	.	0.6%	54.2*	31.8*	78.1%	-1.5%
O=C(NC(=O)c1c(F)cccc1F)Nc1cc(Cl)c(F)c(Cl)c1F	?	1.2%	-5.3	-6.8	-27.8%	2.8%
